# Data as given in PubChem BioAssay.
# Where “and” joins values, the source holds several entries; their conditions need not be identical. Equal entries are not always repeated. For some assays here: Entries with a potency or affinity are not part of this list. Calls of active or inactive are those of the source.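 Rule for the calls, unless noted: active = compounds whose cell count with miR-34 switched on is under 0.7 times the count with it off; inactive = the rest.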
# Experiments:
# [1] = compounds altering viability of human ES cells (AID 493140; call rule not given here;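 note: cells exposed to compounds for four days before counting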); details: human embryonic stem cell survival screen; stronger effect = higher value
# [2] = P. berghei load reduction in hepatocytes – cell-based, HepG2, luciferase luminescence, HepG2 viability, primary screen (AID 624349; in the data active = parasite load remaining mostly below about 12%, no sharp cut-off; inactive = mostly above about 10%;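 note: 100% = mean of DMSO negative control wells on the same plate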); details: P. berghei liver stage in HepG2, luciferase luminescence, concentration not given here; parasite load remaining: stronger effect = lower value; viability: measured here: HepG2 viability without parasites
# [3] = viability loss with induced miR-34 in A549 – imaging, A549 dox-inducible miR-34, nuclei and caspase counts, primary screen (AID 1347080); details: A549 miR-34 inducible, Hoechst nuclei count, 48 h
# [4] = MELAS cybrid and Rieske KO viability enhancers – cell-based, MELAS cybrids, Rieske KO mouse fibroblasts, CellTiter-Glo, primary screen (AID 1508586;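 active = mean z-score across replicates of 1.96 or higher in either the MELAS or the Rieske mutant cell line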;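 note: z relative to plate mean and SD of compound and empty wells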); details: low glucose
# [5] = target: NAD(+) hydrolase SARM1 (Homo sapiens) (UniProt Q6SZW1); assay: blocking NAD cleavage by SARM1 SAM-TIR – cell lysate, NAD-Glo luminescence (AID 1508614;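 active = compound whose remaining NAD level is above about 45 nM, limit read from the data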;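 note: higher remaining NAD means stronger inhibition of SARM1 NADase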); details: SAM-TIR HEK293T lysate NADase, at 1 µM, stronger effect = higher value
# [6] = blockers of polyQ-driven CASP3 activation – cell-based (AID 1583); details: polyglutamine-induced caspase-3 activation, cell assay; stronger effect = higher value;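 tested at 10 µM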
# [7] = yeast 75Q aggregation reduction – 75Q-TubU reporter (AID 1593); details: Yeast 75Q polyglutamine aggregation reporter
# [8] = restoration of touch response, mutant HTT neurons – whole organism, C. elegans mechanosensory neurons, N-terminal huntingtin (AID 1599); details: C. elegans polyQ-huntingtin mechanosensory neurons, stronger effect = higher value
# [9] = blockers of cytochrome c efflux from mitochondria – biochemical, purified mitochondria (AID 1603); details: stronger effect = lower value;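 note: mouse liver mitochondria challenged with calcium chloride; signal normalized to the plate average as 100%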
# [10] = polyglutamine aggregate formation blockers (AID 1604); details: polyglutamine-induced protein aggregation inhibition assay; stronger effect = higher value; tested at 2.5 µM
# [11] = glutamate transport activators, MN-1 cells, MN-1 cell line (AID 1612); details: MN-1 motor neuron cells, stronger effect = higher value;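 note: tested at 1 µM final; 0% = mean of DMSO vehicle wells on each plate; positive means more glutamate uptake than control and negative means less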
# [12] = GFP-Q80 aggregate reduction, neuronal-like cells, cell-based, NGF-treated PC12, GFPQ80 (AID 1614); details: PC12 NGF-treated GFP-polyQ80 inclusion reduction;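 note: lower means fewer inclusions and 0 means no inclusions at all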
# [13] = 75Q-TubH aggregate inhibition, S. cerevisiae, yeast (AID 1616); details: S. cerevisiae 75Q-TubH polyglutamine aggregation suppression; stronger effect = higher value
# [14] = galactose survival enhancers in mitochondrial complex I cybrids – cell-based, galactose medium, ATP luminescence, primary screen (AID 1645843;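 active = z-score of at least 1.8 in each of two replicates, scored against plate mean and spread of sample wells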;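 note: positive z means more ATP and so rescue of galactose-driven cybrid death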); details: complex I mutant cybrid cells, 72 h, stronger effect = higher value
# [15] = stronger effect = lower value, cell number ratio, induced over uninduced
# [16] = measured here: relative caspase fold change +Dox/-Dox
# [17] = measured here: total cells with miR-34 induction, stronger effect = lower value
# [18] = measured here: total cells without miR-34 induction
# [19] = MELAS cybrid survival, CellTiter-Glo 48 h, stronger effect = higher value
# [20] = Rieske KO mouse fibroblast survival, CellTiter-Glo 72 h
# Sequence of NAD(+) hydrolase SARM1 (Homo sapiens) (Q6SZW1 whole entry, looked up): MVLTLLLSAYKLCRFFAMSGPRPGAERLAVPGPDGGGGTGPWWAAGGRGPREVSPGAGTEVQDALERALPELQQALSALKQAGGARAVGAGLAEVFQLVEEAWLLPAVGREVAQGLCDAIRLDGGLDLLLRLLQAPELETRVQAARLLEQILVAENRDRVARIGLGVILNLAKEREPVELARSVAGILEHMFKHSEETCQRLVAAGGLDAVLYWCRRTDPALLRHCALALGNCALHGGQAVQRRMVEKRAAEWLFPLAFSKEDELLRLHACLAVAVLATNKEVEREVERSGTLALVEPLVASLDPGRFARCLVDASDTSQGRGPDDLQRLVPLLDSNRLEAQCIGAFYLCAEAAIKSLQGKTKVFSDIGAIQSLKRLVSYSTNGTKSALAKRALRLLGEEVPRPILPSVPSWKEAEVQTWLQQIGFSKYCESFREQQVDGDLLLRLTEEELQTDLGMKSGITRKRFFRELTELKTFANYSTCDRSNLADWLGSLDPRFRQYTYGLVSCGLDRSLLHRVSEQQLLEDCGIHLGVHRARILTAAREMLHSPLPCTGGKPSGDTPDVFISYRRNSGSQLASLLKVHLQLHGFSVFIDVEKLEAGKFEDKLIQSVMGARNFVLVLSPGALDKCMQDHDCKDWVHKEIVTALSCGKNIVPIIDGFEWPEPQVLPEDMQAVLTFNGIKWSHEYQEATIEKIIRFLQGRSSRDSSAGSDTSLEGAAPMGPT
compound,measurement,setting,value
CNCC(O)c1ccc(OC(=O)C(C)(C)C)c(OC(=O)C(C)(C)C)c1 (stereo not drawn),survival,[1],4.83 (inactive)
same,parasite load remaining,[2],97.5% (inactive) and 55.6% (inactive)
same,viability,[2],100% and 75.1%
same,fold change,[3]; [15],0.893 (inactive)
same,fold change,[3]; [16],0.873
same,cell count,[3]; [17],8640
same,cell count,[3]; [18],9680
same,z-score,[4]; [19],-1.22 (inactive)
same,z-score,[4]; [20],-0.55
CN[C@H]1[C@@H](O)[C@H](O[C@H]2[C@@H](O)[C@@H](OC3OC(CN)=CCC3N)[C@H](N)C[C@@H]2N)OC[C@@]1(C)O (stereo partly drawn),parasite load remaining,[2],95.5% (inactive)
same,viability,[2],113%
same,fold change,[3]; [15],0.885 (inactive)
same,fold change,[3]; [16],1.15
same,cell count,[3]; [17],9450
same,cell count,[3]; [18],10700
same,z-score,[4]; [19],0.354 (inactive)
same,z-score,[4]; [20],0.0602
CN(C)CC/C=C1\c2ccccc2CSc2ccccc21,parasite load remaining,[2],36.7% (inactive)
same,viability,[2],110%
same,fold change,[3]; [15],0.831 (inactive)
same,fold change,[3]; [16],1.19
same,cell count,[3]; [17],6880
same,cell count,[3]; [18],8280
same,z-score,[4]; [19],-0.0112 (inactive)
same,z-score,[4]; [20],-0.183
NC[C@@H]1O[C@H](O[C@H]2[C@@H](O)[C@H](O[C@@H]3[C@@H](O)[C@H](N)C[C@H](N)[C@H]3OC3O[C@H](CO)[C@@H](O)[C@H](O)[C@H]3N)O[C@@H]2CO)[C@H](N)[C@@H](O)[C@@H]1O (stereo partly drawn),parasite load remaining,[2],69.5% (inactive)
same,viability,[2],103%
same,fold change,[3]; [15],0.833 (inactive)
same,fold change,[3]; [16],1.19
same,cell count,[3]; [17],8720
same,cell count,[3]; [18],10500
same,z-score,[4]; [19],0.673 (inactive)
same,z-score,[4]; [20],-0.125
CC[C@@]1([C@@H]2O[C@@H]([C@H]3O[C@@](O)(CO)[C@H](C)C[C@@H]3C)C[C@@H]2C)CC[C@H]([C@]2(C)CC[C@]3(C[C@H](O)[C@@H](C)[C@@H]([C@@H](C)[C@@H](OC)[C@H](C)C(=O)O)O3)O2)O1 (stereo in doubt),parasite load remaining,[2],-0.09% (active)
same,viability,[2],93.8%
same,fold change,[3]; [15],0.901 (inactive)
same,fold change,[3]; [16],1.01
same,cell count,[3]; [17],2780
same,cell count,[3]; [18],3090
same,z-score,[4]; [19],-2.78 (inactive)
same,z-score,[4]; [20],-1.77
C/C(=C(/CCO)SSCC1CCCO1)N(C=O)Cc1cnc(C)nc1N (stereo not drawn),survival,[1],5.83 (inactive)
same,parasite load remaining,[2],105% (inactive)
same,viability,[2],73.2%
same,fold change,[3]; [15],0.933 (inactive)
same,fold change,[3]; [16],0.561
same,cell count,[3]; [17],9240
same,cell count,[3]; [18],9910
same,z-score,[4]; [19],0.79 (inactive)
same,z-score,[4]; [20],0.563
COc1ccc(C(=O)c2ccc(C)cc2)c(O)c1,fold change,[3]; [15],0.81 (inactive)
same,fold change,[3]; [16],1.2
same,cell count,[3]; [17],4460
same,cell count,[3]; [18],5510
same,remaining NAD,[5],10 nM (inactive)
CN=C(N)NCCCC(N)C(=O)O (stereo not drawn),inhibition,[6],9.27%
same,score,[7],2.21
same,rescue above control,[8],-4.19
same,cytochrome c release ratio,[9],0.94
same,inhibition of aggregation,[10],-4.76%
same,glutamate uptake change,[11],3.17%
same,inclusion score,[12],2
same,aggregation suppression score,[13],1.06
same,fold change,[3]; [15],0.944 (inactive)
same,fold change,[3]; [16],1.42
same,cell count,[3]; [17],9430
same,cell count,[3]; [18],9990
same,z-score,[14],1.06 (inactive)
